Dicer processing: inhibitors of Dicer pre-microRNA processing, primary screen, biochemical, cat-ELCCA, chemiluminescence; Endoribonuclease Dicer (Homo sapiens), Q9UPY3; cat-ELCCA pre-miR-21 Dicer processing; active compounds read high; z-score at 25 µM; 47,000 compounds, 6% hits; in the data active = z-score above about 3, passing the limit was not always enough;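 note: plate controls were vehicle for no effect and no enzyme for full effect; higher signal means more uncleaved substrate so more Dicer inhibition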
* = called active by the depositor. The full list was thinned out, with hits kept by preference.

SMILES	Dicer processing
C=CCN(c1ccccc1C1=N/C(=C\c2ccc(C)cc2)C(=O)O1)S(=O)(=O)c1ccc(Cl)cc1	-0.86
O=C1NC(=O)C(CC(=O)c2ccccc2)S1 (centres undefined)	-0.32
CCOc1cc(S(=O)(=O)n2ccnc2C)ccc1F	0.32
CC(C)C[C@H](N)c1nnc(SCC(=O)c2ccc(Cl)cc2)o1	0.53
Cc1cc(Nc2ccc(F)c(Cl)c2)nc(N)n1	0.37
C/C(=N/NC(=O)c1ccccc1)C(=O)O	3.3*
O=S(=O)(Nc1nc2ccccc2nc1NCc1ccccc1)c1ccc(Cl)cc1	6*
Cc1ccc2nc(Nc3nc(C)c4ccccc4n3)[nH]c(=O)c2c1	-0.36
O=C(O)c1ccc2c(=O)n3c4ccccc4nc3c3ccc(C(=O)O)c1c23	3.1*
COc1ccc(N2CC(C(=O)O)CC2=O)cc1Cl (centres undefined)	0.45
CCOc1cc(C(Nc2ccccn2)c2ccc3ccc(C)nc3c2O)ccc1OC (centres undefined)	0.5
N#Cc1c(-c2ccccc2)c(-c2ccccc2)nn(CC(=O)N/N=C/c2cccs2)c1=O	-0.43
Cc1cccc(C)c1NS(=O)(=O)c1ccc(NS(=O)(=O)c2ccccc2)cc1	0.87
C#CCOc1nc2c(c(=O)n(C)c(=O)n2C)n1Cc1ccccc1	0.67
Cc1nn2c(C(F)(F)F)cc(-c3cccnc3)nc2c1-c1ccc(Cl)cc1	-0.72
C=CCOc1cccc(C(Nc2cccc(C)n2)c2ccc3cccnc3c2O)c1 (centres undefined)	1.4
COc1cccc(C2Nc3c(C)cccc3-c3cc(C)nn32)c1O (centres undefined)	4.9*
COc1cc(C2Nc3ccccc3NC3=C2C(=O)CC(c2ccccc2)C3)cc(Cl)c1O (centres undefined)	3.2*
C/C=C/C(=O)N(CC)c1ccccc1C	3.6*
O=C1CC(c2ccccc2)CCc2sccc2N1 (centres undefined)	-0.63
CCc1cc2c(=O)c(-c3nc4ccccc4[nH]3)coc2c(CN(CC)CC)c1O	0.96
Cc1ccc(S(=O)(=O)NC2CCCCC2)cc1-c1nnc2c3ccccc3c(C)nn12	0.08
O=C(ON(Cc1c(F)cccc1Cl)Cc1c(F)cccc1Cl)c1cccs1	-0.18
C=CCn1c(SCc2n[nH]c(=S)o2)nnc1-c1ccccc1	-0.18
Cc1ccc(-c2nc3cc(NCc4ccc5c(c4)OCO5)ccc3o2)cc1	8*
SMILES	Dicer processing
CS(=O)(=O)c1sc(NC(=O)Nc2ccc(Cl)cc2)c2c1C=CCC2	3.3*
Oc1ccc(-c2csc(Nc3ccccn3)n2)cc1	0.3
CCCS(=O)(=O)N1CCN(Cc2cc(Br)ccc2O)CC1	2.6
O=C(N/N=C/c1c2ccccc2cc2ccccc12)c1ccc(Br)cc1	-0.09
COc1ccc(S(=O)(=O)Nc2cc(Cl)c3oc(=O)sc3c2)cc1OC	4.3*
COCCOC(=O)c1c(C)oc2cc(Br)c(OCc3ccc(C(=O)OC)cc3)cc12	5.4
C=CCSc1nnc2sc3ccccc3n12	0.61
Cc1cc(C)c2[nH]c(=O)c(NC(N)=O)nc2c1	0.48
Cc1ccc(OCC(O)CN2C(=O)NC(C)(C)C2=O)cc1 (centres undefined)	1.3
CSc1sc(C(=O)NNC(=O)c2ccc(Cl)cc2)cc1S(=O)(=O)C(C)C	2.4
COc1ccccc1NC(=O)CSc1cc(C(F)(F)F)cc(C(F)(F)F)c1	23
CCOCCOC(=O)C(C)Sc1n[nH]c(=O)[nH]c1=O (centres undefined)	-0.47
CN(C)c1ccc(NC(=O)C2CC=CCC2C(=O)O)cc1 (centres undefined)	-2.6
COc1ccc(CNCc2ccc3c(c2)OCO3)cc1	0.97
COc1cc(C2N3CC4(C)CN2CC(C)(C3)C4)ccc1O (centres undefined)	2.7
COC(=O)C1=C(C)NC2=C(C(=O)CCC2)C1c1ccc(C(=O)OC)cc1 (centres undefined)	-0.18
COC(=O)C1=C(C(=O)OC)SC(=C2C(=S)C(C)(C)N(C(=O)C(C)C)c3cc(C)ccc32)S1	2.2
CCOC(=O)NC1(NCC(C)C)Oc2ccccc2O1	6*
CC(Nc1ccccn1)C(=O)N1CCN(Cc2ccccc2)CC1 (centres undefined)	-0.12
CC(C)NC(=O)c1cnn2c1NC(c1ccc(Br)cc1)CC2C(F)(F)F (centres undefined)	5.8*
CC(C)(C)C(=O)OC[C@H]1O[C@@H](n2cnc3c(N)ncnc32)C[C@@H]1OC(=O)C(C)(C)C	1.4
COCCCN1C(=O)C(=O)/C(=C(\O)c2ccc(OC)cc2)C12C(=O)N(C)c1ccccc12 (centres undefined)	2.6
CCCNC(=S)NNC(=O)Cc1ccc(Cl)c(Cl)c1	-0.53
CCOc1ccc(S(=O)(=O)n2ccnc2C(C)C)cc1C	1.9
O=C(Nc1ccc2c(c1)CS(=O)(=O)C2)c1cccs1	0.38
SMILES	Dicer processing
O=C(Cc1cc(Br)sc1Br)N/N=C/c1c(Br)cnn1Cc1ccc(Cl)cc1	-1.1
O=C(c1nn2c(c1Cl)NC(c1ccc(Br)cc1)CC2C(F)(F)F)N1CCOCC1 (centres undefined)	3.7*
CC1(C)Cc2c(sc3ncn4nc(-c5ccccc5O)nc4c23)C(C)(C)N1	1.6
O=S(=O)(c1ccc(-c2nc(-c3ccc(Cl)cc3)cs2)cc1)N1CCOCC1	1.4
Cc1cc(C)cc(N/C=C(\C#N)S(=O)(=O)Cc2ccc(Cl)cc2)c1	-0.04
CCOC(=O)/C(N=Nc1ccc(C)cc1C)=C(\C)O	2.3
CC1(C)C2CCC1(C(=O)O)c1nc3ccccc3nc12 (centres undefined)	-2
Cc1ccc(S(=O)(=O)NC(=O)N2CCCN(c3nc(-c4ccccc4)ns3)CC2)cc1	-1.1
CC1=C(C(=O)Nc2nc3ccccc3s2)C(c2cccc(Br)c2)C2=C(CCCC2=O)N1 (centres undefined)	3.2*
O=C1CC(c2ccccc2Cl)Nc2ccc3ccccc3c21 (centres undefined)	1.8
COc1ccccc1C1CC(=O)C2=C(C1)NC(C)=C(C(=O)OC(C)C)C2c1ccccc1F (centres undefined)	-1.4
Clc1ccc(/C=C/c2nc3ccccc3o2)cc1	0.72
Cc1onc(-c2c(F)cccc2Cl)c1C(=O)NC(CN1CCOCC1)c1ccccc1 (centres undefined)	-1.1
CN(C)c1ccc(C2C(C#N)=C3N=C(N)c4ccccc4N3C3=C2C(=O)CC(C)(C)C3)cc1 (centres undefined)	6.9*
CC(=O)Nc1nc2c(s1)Cc1ccccc1-2	-1.3
CCOc1ccc(-c2nc(C#N)c(N3CCC(C)CC3)o2)cc1	0.1
Oc1ccccc1-c1nc(/C=C/c2ccc(Cl)cc2)no1	6.7*
CCCc1n(CC(O)COc2ccccc2C)c2ccccc2[n+]1C (centres undefined)	0.57
Cc1sc2nc(C)n(/N=C/c3ccc4c(c3)OCO4)c(=O)c2c1C	6.4*
CCCn1c(NCc2cccs2)nc2ccccc21	3.1*
CCOc1cc(S(=O)(=O)n2cc(C)nc2CC)ccc1F	-0.3
C/C(O)=C(\N=O)C(=O)Nc1ccccc1	-0.95
CCOC(=O)c1sc(Nc2ccccc2C(F)(F)F)c(C(=O)OCC)c1N	-1.6
COc1ccccc1Nc1nc2nonc2nc1Nc1cccc(Br)c1	1.6
Cc1cc(C)n2c(SCC(=O)O)nnc2n1	-0.62
SMILES	Dicer processing
O=C1NC(=O)/C(=C/c2ccc(OS(=O)(=O)c3ccc(F)cc3F)cc2)N1	2.1
Brc1ccc(-n2nnnc2/C=C/NCc2ccccc2)cc1	0.17
CC1CCC2C(=O)N(c3cccc(O)c3)C(=O)C2C1 (centres undefined)	1.1
N#C/C(=C\C(=C\N1CCOCC1)c1ccccc1)c1ccccc1	-2.4
CCCc1cc(=O)c2c(=O)n(-c3ccccc3)[nH]c2[nH]1	-1.4
Cc1ccc(C)c(-c2csc(Nc3ccc(S(N)(=O)=O)cc3)n2)c1	5.1*
COC(=O)c1sccc1N/N=C(\C#N)S(=O)(=O)c1ccc(Cl)cc1	1.1
O=C1CC2(CCCC2)C(=O)N1c1ccc(S(=O)(=O)NCCc2cccs2)cc1Cl	-1.7
O=C(NC1CCCC1)c1cc2n(n1)C(C(F)(F)F)CC(c1ccc(Br)cc1)N2 (centres undefined)	4.4*
Cc1c(C#N)c(Sc2cccc(C(F)(F)F)c2)nc2ccccc12	-1.1

Screens (PubChem)
